Test results as given in PubChem BioAssay (EPA / NIEHS).
Inconclusive results are not listed. Activity calls are given as the source filed them. How the source made its calls: active means hit-call score of the fitted dose curve at least 0.9, where 1 is the maximum; inconclusive means response in the unintended direction; inactive means score below 0.9.

Each compound was assayed against human Histamine 1 Receptor (H1), HRH1 (gene 3269) (UniProt P35367) (assay: NVS_GPCR_hH1: NovaScreen (NVS) G Protein-Coupled Receptor Assay for human Histamine 1 Receptor (H1) (AID 2283268)).
Method in brief: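 Filter-based scintillation detection of radioligand binding to human H1, 1 h incubation; chemicals screened in duplicate at 25 uM, then concentration-response; signal loss relative to DMSO taken as activity.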

Chain of human Histamine 1 Receptor (H1), HRH1 (gene 3269) (P35367 whole entry, looked up): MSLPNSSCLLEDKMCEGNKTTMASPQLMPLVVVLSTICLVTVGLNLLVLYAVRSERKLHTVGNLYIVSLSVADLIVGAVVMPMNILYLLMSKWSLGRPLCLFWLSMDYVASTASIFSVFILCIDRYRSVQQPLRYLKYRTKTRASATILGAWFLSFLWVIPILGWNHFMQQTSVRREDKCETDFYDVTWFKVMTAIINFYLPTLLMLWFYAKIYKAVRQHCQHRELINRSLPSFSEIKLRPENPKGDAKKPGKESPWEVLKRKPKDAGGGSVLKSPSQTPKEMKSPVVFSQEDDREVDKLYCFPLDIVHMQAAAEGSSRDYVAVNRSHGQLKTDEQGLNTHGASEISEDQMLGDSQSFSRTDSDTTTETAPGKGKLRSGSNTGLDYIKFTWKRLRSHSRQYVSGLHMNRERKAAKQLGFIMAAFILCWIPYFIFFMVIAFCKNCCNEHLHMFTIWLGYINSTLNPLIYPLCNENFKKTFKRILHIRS

Row | Structure (SMILES) | AC50
1 | c1ccc(C[n+]2cccc3ccccc32)cc1 | 13 µM (active)
2 | Cc1occc1C(=O)Nc1ccc(C(=O)N2CCC(F)(F)/C(=C\C(=O)N3CCC(N4CCCCC4)CC3)c3ccccc32)cc1 | 0.148 µM (active)
3 | Clc1cc(Cl)c2c(c1)N=C1CCCCCN1C2 | 4.5 µM (active)

What follows are compounds tested against human Leukotriene B4 Receptor 1 (LTB4-BLT1), LTB4R (gene 1241) (UniProt Q15722) (assay: NVS_GPCR_hLTB4_BLT1: NovaScreen (NVS) G Protein-Coupled Receptor Assay for human Leukotriene B4 Receptor 1 (LTB4-BLT1) (AID 2283271)).
Method in brief: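 Cell-free human neutrophil receptor preparation, 1 h exposure, radioligand binding read by filter scintillation counting. Single 25 uM duplicate screen, then concentration series topping at 50 uM; binding loss scored against DMSO baseline.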

Chain of human Leukotriene B4 Receptor 1 (LTB4-BLT1), LTB4R (gene 1241) (Q15722 whole entry, looked up): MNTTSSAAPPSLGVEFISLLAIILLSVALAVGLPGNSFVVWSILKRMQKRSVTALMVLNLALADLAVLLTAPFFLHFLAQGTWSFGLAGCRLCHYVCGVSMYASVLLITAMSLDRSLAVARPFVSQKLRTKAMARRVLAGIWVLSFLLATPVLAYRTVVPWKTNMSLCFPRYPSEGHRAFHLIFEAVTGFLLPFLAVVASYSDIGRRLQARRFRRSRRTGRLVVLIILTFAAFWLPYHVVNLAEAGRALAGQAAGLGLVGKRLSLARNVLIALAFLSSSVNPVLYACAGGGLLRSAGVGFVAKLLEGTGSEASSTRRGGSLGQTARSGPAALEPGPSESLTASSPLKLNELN

Row | Structure (SMILES) | outcome | AC50
4 | CC(C)(C)c1csc(-c2cc3cc(OCc4ccccc4CC(=O)O)ccc3o2)n1 | inactive | 
5 | Cc1oc2c(NC(=O)c3c(Cl)cccc3Cl)cccc2c1C(C)(C)O |  | 11.7 µM (active)
6 | Cc1ccc2oc(CN(Cc3ccccc3)C(=O)Nc3c(F)cc(F)cc3F)c(-c3ccc(Cl)cc3)c2c1 | inactive | 

Each compound was assayed against Muscarinic acetylcholine receptor M2 (Homo sapiens) (UniProt P08172) (assay: NVS_GPCR_hM2: NovaScreen (NVS) G Protein-Coupled Receptor Assay for human Muscarinic, M2 Receptor (AID 2283273)).
Method in brief: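 Filter-based radiodetection read bound radioligand 1 h after dosing CHO-derived membrane protein. Single-concentration duplicates (25 uM) first, then concentration-response for actives; signal loss versus DMSO scored.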

Chain of Muscarinic acetylcholine receptor M2 (Homo sapiens) (P08172 whole entry, looked up): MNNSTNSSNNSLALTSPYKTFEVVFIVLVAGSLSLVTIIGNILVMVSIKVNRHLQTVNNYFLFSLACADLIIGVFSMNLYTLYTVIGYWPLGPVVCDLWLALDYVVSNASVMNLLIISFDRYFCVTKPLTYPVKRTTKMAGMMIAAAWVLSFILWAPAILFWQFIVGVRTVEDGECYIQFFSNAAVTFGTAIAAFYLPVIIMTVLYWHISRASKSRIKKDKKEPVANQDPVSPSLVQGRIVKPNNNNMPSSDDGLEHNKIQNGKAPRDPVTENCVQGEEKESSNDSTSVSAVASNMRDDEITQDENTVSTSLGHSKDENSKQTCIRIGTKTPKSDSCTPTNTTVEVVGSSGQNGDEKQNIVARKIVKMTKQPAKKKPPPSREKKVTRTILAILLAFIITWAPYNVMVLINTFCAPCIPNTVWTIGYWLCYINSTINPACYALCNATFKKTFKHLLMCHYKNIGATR

Row | Structure (SMILES) | AC50
7 | c1ccc(C[n+]2cccc3ccccc32)cc1 | 9.2 µM (active)
8 | Cc1occc1C(=O)Nc1ccc(C(=O)N2CCC(F)(F)/C(=C\C(=O)N3CCC(N4CCCCC4)CC3)c3ccccc32)cc1 | 4.43 µM (active)
9 | Clc1cc(Cl)c2c(c1)N=C1CCCCCN1C2 | 1.17 µM (active)

What follows are compounds tested against human Muscarinic, M4 Receptor, CHRM4 (gene 1132) (UniProt P08173) (assay: NVS_GPCR_hM4: NovaScreen (NVS) G Protein-Coupled Receptor Assay for human Muscarinic, M4 Receptor (AID 2283274)).
Method in brief: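 Filter-based scintillation counting of radioligand bound to CHO-expressed human M4 preparations after 1 h; loss of signal fitted versus DMSO. Initial duplicate testing at 25 uM, concentration-response follow-up for actives.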

Chain of human Muscarinic, M4 Receptor, CHRM4 (gene 1132) (P08173 whole entry, looked up): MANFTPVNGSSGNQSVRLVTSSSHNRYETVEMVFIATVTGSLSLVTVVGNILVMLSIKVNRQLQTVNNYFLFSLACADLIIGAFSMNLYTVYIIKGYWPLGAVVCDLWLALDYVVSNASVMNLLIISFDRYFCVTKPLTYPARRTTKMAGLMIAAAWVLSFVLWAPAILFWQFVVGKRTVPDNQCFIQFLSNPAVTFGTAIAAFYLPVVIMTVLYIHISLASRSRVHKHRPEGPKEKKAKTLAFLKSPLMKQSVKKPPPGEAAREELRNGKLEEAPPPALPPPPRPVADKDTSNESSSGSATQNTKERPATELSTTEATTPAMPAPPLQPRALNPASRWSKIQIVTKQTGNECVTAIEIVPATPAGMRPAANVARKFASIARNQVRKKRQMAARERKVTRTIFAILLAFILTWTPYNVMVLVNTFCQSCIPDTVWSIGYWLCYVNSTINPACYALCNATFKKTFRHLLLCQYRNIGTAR

Row | Structure (SMILES) | AC50
10 | c1ccc(C[n+]2cccc3ccccc32)cc1 | 16.8 µM (active)
11 | Cc1occc1C(=O)Nc1ccc(C(=O)N2CCC(F)(F)/C(=C\C(=O)N3CCC(N4CCCCC4)CC3)c3ccccc32)cc1 | 7.11 µM (active)
12 | Clc1cc(Cl)c2c(c1)N=C1CCCCCN1C2 | 1.71 µM (active)

These compounds were tested against Muscarinic acetylcholine receptor M5 (Homo sapiens) (UniProt P08912) (assay: NVS_GPCR_hM5: NovaScreen (NVS) G Protein-Coupled Receptor Assay for human Muscarinic, M5 Receptor (AID 2283275)).
Method in brief: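 Chemicals passing a primary duplicate screen at 25 uM were run as singleton concentration series, maximum 50 uM. Displacement of a specific radioligand from CHO-extracted receptor was read by filter scintillation after 1 h, relative to DMSO.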

Chain of Muscarinic acetylcholine receptor M5 (Homo sapiens) (P08912 whole entry, looked up): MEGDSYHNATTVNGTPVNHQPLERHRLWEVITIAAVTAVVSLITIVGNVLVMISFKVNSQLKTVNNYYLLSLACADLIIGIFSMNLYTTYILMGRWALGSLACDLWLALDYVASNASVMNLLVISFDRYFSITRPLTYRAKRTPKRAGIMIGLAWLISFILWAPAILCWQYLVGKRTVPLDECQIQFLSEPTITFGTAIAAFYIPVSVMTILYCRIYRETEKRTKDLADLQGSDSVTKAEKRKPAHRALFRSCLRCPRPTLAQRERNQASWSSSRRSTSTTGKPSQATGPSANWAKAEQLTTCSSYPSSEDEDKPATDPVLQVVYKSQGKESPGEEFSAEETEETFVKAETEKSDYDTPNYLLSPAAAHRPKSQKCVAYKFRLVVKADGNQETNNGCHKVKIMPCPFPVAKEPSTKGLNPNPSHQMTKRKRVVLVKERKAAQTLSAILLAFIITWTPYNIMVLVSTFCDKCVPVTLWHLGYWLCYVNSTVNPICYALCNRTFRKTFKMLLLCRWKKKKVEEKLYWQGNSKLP

Row | Structure (SMILES) | AC50
13 | c1ccc(C[n+]2cccc3ccccc32)cc1 | 11.8 µM (active)
14 | Cc1occc1C(=O)Nc1ccc(C(=O)N2CCC(F)(F)/C(=C\C(=O)N3CCC(N4CCCCC4)CC3)c3ccccc32)cc1 | 5.91 µM (active)
15 | Clc1cc(Cl)c2c(c1)N=C1CCCCCN1C2 | 2.01 µM (active)

These compounds were tested against Neuropeptide Y receptor type 2 (Homo sapiens) (UniProt P49146) (assay: NVS_GPCR_hNPY2: NovaScreen (NVS) G Protein-Coupled Receptor Assay for human Neuropeptide Receptor Y2 (NPY2) (AID 2283277)).
Method in brief: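 Chemicals were first tested in duplicate at 25 uM, then actives in singleton concentration series to 50 uM. Tracer binding to SK-N-MC-derived protein measured cell-free after 1 h via filter scintillation; signal loss relative to DMSO.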

Chain of Neuropeptide Y receptor type 2 (Homo sapiens) (P49146 whole entry, looked up): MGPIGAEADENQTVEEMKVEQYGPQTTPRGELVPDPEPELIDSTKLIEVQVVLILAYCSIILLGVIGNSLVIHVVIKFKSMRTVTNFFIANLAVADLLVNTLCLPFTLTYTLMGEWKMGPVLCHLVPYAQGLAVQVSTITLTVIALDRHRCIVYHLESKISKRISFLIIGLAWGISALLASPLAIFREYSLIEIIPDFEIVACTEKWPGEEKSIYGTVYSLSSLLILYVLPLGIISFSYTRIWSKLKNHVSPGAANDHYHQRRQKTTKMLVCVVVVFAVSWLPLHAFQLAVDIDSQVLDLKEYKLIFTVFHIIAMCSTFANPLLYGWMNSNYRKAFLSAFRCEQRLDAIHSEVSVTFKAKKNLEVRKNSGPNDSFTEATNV

Row | Structure (SMILES) | outcome | AC50
16 | O=C(O)Cn1c(=O)n(Cc2ccc(Br)cc2F)c(=O)c2ccc(Cl)cc21 | inactive | 
17 | CO[C@H]1/C=C/O[C@@]2(C)Oc3c(C)c(O)c4c(O)c(c(/C=N/N5CCN(C)CC5)c(O)c4c3C2=O)NC(=O)/C(C)=C\C=C\[C@H](C)[C@H](O)[C@@H](C)[C@@H](O)[C@@H](C)[C@H](OC(C)=O)[C@@H]1C |  | 0.0867 µM (active)
18 | CCCCCCCCCCCO | inactive | 

These compounds were tested against human Neurokinin, NK2 Receptor, TACR2 (gene 6865) (UniProt P21452) (assay: NVS_GPCR_hNK2: NovaScreen (NVS) G Protein-Coupled Receptor Assay for human Neurokinin, NK2 Receptor (AID 2283278);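 further: actives reduce bound radioligand signal relative to DMSO baseline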).
Method in brief: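 Radioligand binding on membranes from CHO cells expressing receptor, filter-based scintillation read 4 h after dosing. Initial duplicate screen at 25 uM, actives in concentration series; loss of signal versus DMSO.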

Chain of human Neurokinin, NK2 Receptor, TACR2 (gene 6865) (P21452 whole entry, looked up): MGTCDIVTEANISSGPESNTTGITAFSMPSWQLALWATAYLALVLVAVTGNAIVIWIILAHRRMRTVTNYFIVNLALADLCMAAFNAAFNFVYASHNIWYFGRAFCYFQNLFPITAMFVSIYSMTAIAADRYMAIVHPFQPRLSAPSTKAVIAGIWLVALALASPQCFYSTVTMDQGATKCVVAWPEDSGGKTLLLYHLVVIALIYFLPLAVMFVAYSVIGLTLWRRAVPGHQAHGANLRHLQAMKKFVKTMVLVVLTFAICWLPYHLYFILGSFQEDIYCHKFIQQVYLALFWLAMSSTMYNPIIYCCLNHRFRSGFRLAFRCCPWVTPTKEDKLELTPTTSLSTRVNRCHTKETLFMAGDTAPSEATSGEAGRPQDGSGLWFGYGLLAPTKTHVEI

Row | Structure (SMILES) | outcome | AC50
19 | CCCOC(=O)c1cc(O)c(O)c(O)c1 | inactive | 
20 | O=CCCCC=O | inactive | 
21 | CC1(C)NC(=O)N(c2ccc([N+](=O)[O-])c(C(F)(F)F)c2)C1=O | inactive | 
22 | O=c1[nH]sc2ccccc12 |  | 0.38 µM (active)
23 | Cc1oc2c(NC(=O)c3c(Cl)cccc3Cl)cccc2c1C(C)(C)O | inactive | 
24 | CN(C[C@@H](CC[N+]12CCC(C3CCCCC3)(CC1)CC2)c1ccc(Cl)c(Cl)c1)C(=O)c1cc(C(F)(F)F)cc(C(F)(F)F)c1 |  | 0.0311 µM (active)

Each compound was assayed against human Thromboxane A2 Receptor (TXA2), TBXA2R (gene 6915) (UniProt P21731) (assay: NVS_GPCR_hTXA2: NovaScreen (NVS) G Protein-Coupled Receptor Assay for human Thromboxane A2 Receptor (TXA2) (AID 2283282);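 further: actives reduce bound radioligand signal relative to DMSO baseline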).
Method in brief: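 Human platelet-derived receptor preparation incubated with test chemical and radiolabelled ligand for 1 hour, cell-free. Bound label was separated by filtration and counted; displacement relative to DMSO controls gave activity, screened at 25 uM, then titrated.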

Chain of human Thromboxane A2 Receptor (TXA2), TBXA2R (gene 6915) (P21731 whole entry, looked up): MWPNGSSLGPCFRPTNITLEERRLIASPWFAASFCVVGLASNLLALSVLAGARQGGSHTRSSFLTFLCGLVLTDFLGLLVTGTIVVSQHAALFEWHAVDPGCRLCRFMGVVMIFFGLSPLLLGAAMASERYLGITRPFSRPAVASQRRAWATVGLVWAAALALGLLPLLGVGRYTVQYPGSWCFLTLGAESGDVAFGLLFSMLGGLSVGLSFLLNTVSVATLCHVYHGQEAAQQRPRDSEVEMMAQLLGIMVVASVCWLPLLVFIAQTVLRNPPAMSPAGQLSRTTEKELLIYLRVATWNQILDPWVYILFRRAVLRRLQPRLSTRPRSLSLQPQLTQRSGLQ

Row | Structure (SMILES) | outcome | AC50
25 | CO[C@H]1/C=C/O[C@@]2(C)Oc3c(C)c(O)c4c(O)c(c(/C=N/N5CCN(C)CC5)c(O)c4c3C2=O)NC(=O)/C(C)=C\C=C\[C@H](C)[C@H](O)[C@@H](C)[C@@H](O)[C@@H](C)[C@H](OC(C)=O)[C@@H]1C | inactive | 
26 | CCCCCCCCOc1ccc(C(=O)c2ccccc2)c(O)c1 |  | 25 µM (active)
27 | O=C1O[C@H]([C@@H](O)CO)C(O)=C1O |  | 8.76 µM (active)
28 | CCN(Cc1cccc(S(=O)(=O)O)c1)c1ccc(C(=C2C=CC(=[N+](CC)Cc3cccc(S(=O)(=O)O)c3)C=C2)c2ccccc2S(=O)(=O)[O-])cc1 |  | 8.17 µM (active)
29 | CN(C[C@@H](CC[N+]12CCC(C3CCCCC3)(CC1)CC2)c1ccc(Cl)c(Cl)c1)C(=O)c1cc(C(F)(F)F)cc(C(F)(F)F)c1 |  | 25 µM (active)

The compounds below were run against rat Serotonin, 5-Hydroxytryptamine Receptor 1 (5HT1), Non-Selective Binding, Htr1a (gene 24473) (UniProt P19327) (assay: NVS_GPCR_r5HT1_NonSelective: NovaScreen (NVS) G Protein-Coupled Receptor Assay for rat Serotonin, 5-Hydroxytryptamine Receptor 1 (5HT1), Non-Selective Binding (AID 2283286)).
Method in brief: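 Binding of a radioligand to rat cortex membranes is read by filtration and scintillation counting after 1 h. Compounds were screened at 25 uM in duplicate. Actives were then titrated to a top of 50 uM. DMSO is the baseline.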

Chain of rat Serotonin, 5-Hydroxytryptamine Receptor 1 (5HT1), Non-Selective Binding, Htr1a (gene 24473) (P19327 whole entry, looked up): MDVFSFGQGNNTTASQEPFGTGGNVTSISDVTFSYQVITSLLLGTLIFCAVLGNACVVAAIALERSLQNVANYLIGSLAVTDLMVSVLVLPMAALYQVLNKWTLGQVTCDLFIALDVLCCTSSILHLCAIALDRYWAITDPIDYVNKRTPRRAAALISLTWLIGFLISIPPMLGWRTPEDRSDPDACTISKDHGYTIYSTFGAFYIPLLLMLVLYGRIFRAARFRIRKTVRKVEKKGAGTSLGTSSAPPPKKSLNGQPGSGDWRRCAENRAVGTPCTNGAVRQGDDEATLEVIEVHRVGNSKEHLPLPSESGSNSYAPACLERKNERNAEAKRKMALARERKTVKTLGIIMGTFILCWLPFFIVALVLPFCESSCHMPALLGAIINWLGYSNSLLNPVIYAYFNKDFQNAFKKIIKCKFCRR

Row | Structure (SMILES) | outcome | AC50
30 | CC[C@@H]1C[C@H](N(Cc2cc(C(F)(F)F)cc(C(F)(F)F)c2)C(C)=O)c2cc(C(F)(F)F)ccc2N1C(=O)OC(C)C | inactive | 
31 | O=c1[nH]sc2ccccc12 |  | 40.4 µM (active)
32 | CC1=CC(=O)/C(=C(/C)O)C(=O)O1 | inactive | 
